“And” between values parts separate entries of the source, which are not always exact repeats. Equal entries are not always repeated. Some structures have more than one record in an assay (separate samples or runs), and their calls can disagree. The source made the active and inactive calls. How the source made its calls: active means hit-call score of the fitted dose curve at least 0.9, where 1 is the maximum; inactive means score below 0.9.
Experiments:
[1] = target: CCAAT/enhancer-binding protein beta (Homo sapiens) (UniProt P17676); experiment: ATG_C_EBP_CIS: Attagene CIS-FACTORIAL HepG2 Assay for human CCAAT/Enhancer Binding Protein (C/EBP) beta (AID 2282927); conditions: HepG2 Attagene cis-factorial transcription factor reporter; actives raise or lower the signal
Procedure, shortened: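 Endogenous C/EBPb-driven reporter transcripts measured in transfected human HepG2 cells at 24 h via RT-PCR and capillary electrophoresis of labelled fragments. Activity fitted in both directions relative to DMSO baseline.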

[2] = ATG_CMV_CIS: Attagene CIS-FACTORIAL HepG2 Assay for human CMV (Internal Marker) (AID 2282928); conditions: HepG2 CMV promoter reporter, transcription factor profiling; actives raise or lower the signal;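 further: endpoint acts as a background internal control marker rather than a target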
Procedure, shortened: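 Cell system: HepG2, transiently transfected multiple reporter units under cis promoters. Exposure: 24 h. Detection: RT-PCR, FAM labeling, HpaI digestion, capillary electrophoresis. Analysis: bidirectional, DMSO baseline.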

[3] = ATG_DR4_LXR_CIS: Attagene CIS-FACTORIAL HepG2 Assay for human Liver X Receptor (LXR), DR4 submotif (AID 2282929); conditions: HepG2 Attagene DR4 cis-reporter, mRNA transcription; actives raise or lower the signal
Procedure, shortened: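 Endogenous factor activity at a DR4 cis-element is read as reporter mRNA in transiently transfected HepG2 cells. Exposure lasts 24 h; transcripts are amplified, fluorescently labelled and sized by capillary electrophoresis, with DMSO as baseline.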

[4] = target: Aryl hydrocarbon receptor (Homo sapiens) (UniProt P35869); experiment: ATG_Ahr_CIS: Attagene CIS-FACTORIAL HepG2 Assay for human Aryl Hydrocarbon Receptor (Ahr) (AID 2282930); conditions: HepG2 AhR cis-factorial reporter transcription; actives raise or lower the signal
Procedure, shortened: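 Reporter mRNA levels, quantified by RT-PCR and fluorescent capillary electrophoresis, reflect endogenous AhR transcriptional activity in HepG2 cells carrying transfected cis-promoter reporter constructs. Readout at 24 h post-dose; gain or loss fitted against DMSO baseline.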

[5] = ATG_AP_1_CIS: Attagene CIS-FACTORIAL HepG2 Assay for human Activator Protein 1 (AP-1) (AID 2282931); conditions: HepG2 Attagene cis-factorial AP-1 reporter mRNA; actives raise or lower the signal
Procedure, shortened: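 Fluorescence of labelled PCR fragments separated by capillary electrophoresis gives reporter mRNA levels. HepG2 with transfected cis-regulated reporter units, 24 h exposure; DMSO serves as baseline for bidirectional curve fits.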

[6] = ATG_AP_2_CIS: Attagene CIS-FACTORIAL HepG2 Assay for human Activator Protein 2 (AP-2) (AID 2282932); conditions: HepG2 AP-2 cis-reporter, Attagene transcription factor profiling; actives raise or lower the signal
Procedure, shortened: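 HepG2, transient MRTU transfection, cis-regulated reporters; 24 h compound exposure; RNA isolated, RT-PCR, 6-FAM labelling, HpaI digest, CE fluorescence. DMSO = negative control/baseline, bidirectional fit.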

[7] = ATG_BRE_CIS: Attagene CIS-FACTORIAL HepG2 Assay for human Bone Morphogenetic Protein (BMP) Response Element (BRE) (AID 2282933); conditions: HepG2 BMP response element reporter, Attagene transcription factor profiling; actives raise or lower the signal
Procedure, shortened: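 Endogenous transcription factor activity read in transiently transfected HepG2 cells after 24 h chemical exposure. Bidirectional curve fitting against DMSO; readout is reporter transcript level by RT-PCR with capillary electrophoresis of labelled products.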

[8] = target: Retinoic acid receptor alpha (Homo sapiens) (UniProt P10276); experiment: ATG_DR5_RAR_CIS: Attagene CIS-FACTORIAL HepG2 Assay for human Retinoic Acid Receptor Alpha (RARE), DR5 submotif (AID 2282934); conditions: HepG2 Attagene cis-factorial RARE DR5 reporter, mRNA; actives raise or lower the signal;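 on AC50: reporter responds to endogenous RAR alpha beta and gamma in HepG2 not RARA alone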
Procedure, shortened: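 Reporter transcripts from a DR5-regulated unit, measured via RT-PCR plus capillary electrophoresis, reflect endogenous RAR activity in transiently transfected human HepG2 liver cells. Exposure lasted 24 h; gain or loss of signal scored against DMSO.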

[9] = target: Transcription factor E2F1 (Homo sapiens) (UniProt Q01094); experiment: ATG_E2F_CIS: Attagene CIS-FACTORIAL HepG2 Assay for human E2F Transcription Factor 1 (AID 2282935); conditions: HepG2 Attagene cis-reporter, E2F reporter RNA transcripts; actives raise or lower the signal
Procedure, shortened: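 Cis-element reporter mRNA induction in transiently transfected HepG2, 24 h exposure. Activity fitted in both directions relative to DMSO negative control.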

[10] = ATG_E_Box_CIS: Attagene CIS-FACTORIAL HepG2 Assay for human Enhancer Box (E-box) (AID 2282936); conditions: HepG2 E-box cis-reporter transcription, actives raise or lower the signal
Procedure, shortened: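 Cells: HepG2 (human liver), transient MRTU transfection. Exposure 24 h. RNA → oligo(dT) RT → PCR → 6-FAM label → HpaI → CE. Activity fitted both directions relative to DMSO.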

[11] = ATG_M_61_CIS: Attagene CIS-FACTORIAL HepG2 Assay for M61 Transcription Factor (Internal Marker) (AID 2282937); conditions: HepG2 Attagene CIS-FACTORIAL M61 internal marker reporter; actives raise or lower the signal
Procedure, shortened: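 This endpoint serves as an internal background control within a multiplexed HepG2 cis-reporter panel. Cells are exposed for 24 h; reporter mRNA is amplified, fluorescently labelled and sized by capillary electrophoresis, with DMSO as negative control.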

[12] = ATG_EGR_CIS: Attagene CIS-FACTORIAL HepG2 Assay for human Early Growth Response 1 (EGR1) (AID 2282938); conditions: HepG2 Attagene CIS-FACTORIAL EGR reporter mRNA; actives raise or lower the signal
Procedure, shortened: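 HepG2, transient MRTU transfection (cis promoters), 24 h compound. RNA → RT (oligo-dT) → PCR → 6-FAM labelling → HpaI cut → CE fluorescence. Bidirectional fit, DMSO baseline.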

[13] = ATG_M_19_CIS: Attagene CIS-FACTORIAL HepG2 Assay for M19 Transcription Factor (Internal Marker) (AID 2282939); conditions: HepG2 Attagene CIS-FACTORIAL M19 internal marker reporter; actives raise or lower the signal
Procedure, shortened: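 Internal marker readout, fitted in both directions against DMSO, from HepG2 cells carrying transfected cis-element reporter constructs; RT-PCR and capillary electrophoresis of reporter mRNA after 24 h exposure.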

[14] = ATG_ERE_CIS: Attagene CIS-FACTORIAL HepG2 Assay for Estrogen Response Element (ERE) (AID 2282940); conditions: HepG2 ERE cis-reporter, Attagene RNA transcript; actives raise or lower the signal
Procedure, shortened: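 After 24 h compound treatment, RNA from transfected HepG2 cells was reverse-transcribed, reporter cDNA PCR-amplified, FAM-labelled, HpaI-cut and resolved by capillary electrophoresis. ERE-driven cis reporter transcripts reflect endogenous factors; gain or loss scored against DMSO.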

[15] = ATG_Ets_CIS: Attagene CIS-FACTORIAL HepG2 Assay for human Erythroblast Transformation Specific (ETS) (AID 2282941); conditions: HepG2 ETS cis-reporter transcription, actives raise or lower the signal
Procedure, shortened: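 After transient cis-reporter transfection, HepG2 cells receive test chemical for 24 h. Reporter mRNA levels, measured by RT-PCR and capillary electrophoresis fluorescence, are analysed bidirectionally relative to the DMSO baseline.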

[16] = target: Hepatocyte nuclear factor 3-beta (Homo sapiens) (UniProt Q9Y261); experiment: ATG_FoxA2_CIS: Attagene CIS-FACTORIAL HepG2 Assay for human Forkhead box A2 (FOXA2) (AID 2282942); conditions: HepG2 cis-reporter transcription factor activity, 24 h; actives raise or lower the signal
Procedure, shortened: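 Cells: HepG2, transient multiplex reporter transfection. Exposure 24 h. Detection: reporter-specific RT-PCR, fluorescent labelling, restriction digest, capillary electrophoresis. Analysis: bidirectional curve fit, DMSO as negative control.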

[17] = ATG_FoxO_CIS: Attagene CIS-FACTORIAL HepG2 Assay for human Forkhead box O (FoxO) (AID 2282943); conditions: HepG2 Attagene cis-reporter, FoxO element, mRNA; actives raise or lower the signal
Procedure, shortened: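 Endogenous transcription factor activity read from multiplexed cis-promoter reporter transcripts in transiently transfected HepG2, 24 h after dosing. Reporter RNA measured via RT-PCR plus capillary electrophoresis of FAM-labeled products; gain or loss relative to DMSO.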

[18] = ATG_GATA_CIS: Attagene CIS-FACTORIAL HepG2 Assay for human GATA Binding Protein (AID 2282944); conditions: HepG2 GATA cis-element reporter, Attagene multiplex mRNA; actives raise or lower the signal
Procedure, shortened: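 Reporter transcripts from a GATA cis-regulated unit, among multiplexed reporters in transfected HepG2 cells, were measured by RT-PCR with capillary electrophoresis after 24 h dosing. Induction or loss scored relative to DMSO.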

[19] = ATG_GLI_CIS: Attagene CIS-FACTORIAL HepG2 Assay for human Zinc Finger Protein GLI1 (AID 2282945); conditions: HepG2, Attagene cis-factorial reporter mRNA, GLI element; actives raise or lower the signal
Procedure, shortened: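 Bidirectional curve fits relative to DMSO, using reporter mRNA levels from RT-PCR plus capillary electrophoresis. Cells were HepG2 transiently carrying cis-regulated reporter constructs, harvested 24 h after dosing.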

[20] = target: Bile acid receptor (Homo sapiens) (UniProt Q96RI1); experiment: ATG_IR1_CIS: Attagene CIS-FACTORIAL HepG2 Assay for human Nuclear Receptor Subfamily 1 Group H Member 4 (NR1H4), IR1 submotif (AID 2282946); conditions: IR1 reporter transcription, actives raise or lower the signal
Procedure, shortened: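 Cells (human HepG2) carry transiently transfected cis-promoter reporter transcription units. Compounds are incubated 24 h, total RNA is reverse-transcribed and amplified, and labelled fragments are resolved by capillary electrophoresis. Curves use DMSO as baseline.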

Measured: AC50

Bile acid receptor (Homo sapiens), sequence (Q96RI1 whole entry, looked up, the tested form may be a part): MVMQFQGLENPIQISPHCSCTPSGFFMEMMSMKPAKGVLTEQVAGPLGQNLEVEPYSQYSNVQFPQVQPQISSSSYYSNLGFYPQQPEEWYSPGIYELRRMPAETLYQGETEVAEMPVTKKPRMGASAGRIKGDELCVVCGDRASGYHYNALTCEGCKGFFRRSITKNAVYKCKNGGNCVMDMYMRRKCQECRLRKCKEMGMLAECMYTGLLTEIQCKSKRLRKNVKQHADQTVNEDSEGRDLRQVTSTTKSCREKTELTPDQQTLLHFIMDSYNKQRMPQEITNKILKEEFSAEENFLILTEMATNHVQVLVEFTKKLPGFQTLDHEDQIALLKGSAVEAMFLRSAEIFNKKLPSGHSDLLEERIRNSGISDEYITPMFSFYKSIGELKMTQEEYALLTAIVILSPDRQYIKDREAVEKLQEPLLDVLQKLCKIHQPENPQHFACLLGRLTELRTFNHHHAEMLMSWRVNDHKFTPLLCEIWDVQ
Transcription factor E2F1 (Homo sapiens), sequence (Q01094 whole entry, looked up): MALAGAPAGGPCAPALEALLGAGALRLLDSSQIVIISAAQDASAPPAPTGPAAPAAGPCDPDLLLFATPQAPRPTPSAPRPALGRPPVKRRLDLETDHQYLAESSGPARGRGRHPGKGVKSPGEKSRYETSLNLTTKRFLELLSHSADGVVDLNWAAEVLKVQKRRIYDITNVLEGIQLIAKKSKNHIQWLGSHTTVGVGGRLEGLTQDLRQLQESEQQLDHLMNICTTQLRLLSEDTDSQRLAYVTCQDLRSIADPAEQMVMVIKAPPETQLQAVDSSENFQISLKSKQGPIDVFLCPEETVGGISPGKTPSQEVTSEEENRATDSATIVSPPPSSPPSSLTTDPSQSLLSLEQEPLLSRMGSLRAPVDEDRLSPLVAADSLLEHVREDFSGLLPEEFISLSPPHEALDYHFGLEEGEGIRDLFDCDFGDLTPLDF
Aryl hydrocarbon receptor (Homo sapiens), sequence (P35869 whole entry, looked up): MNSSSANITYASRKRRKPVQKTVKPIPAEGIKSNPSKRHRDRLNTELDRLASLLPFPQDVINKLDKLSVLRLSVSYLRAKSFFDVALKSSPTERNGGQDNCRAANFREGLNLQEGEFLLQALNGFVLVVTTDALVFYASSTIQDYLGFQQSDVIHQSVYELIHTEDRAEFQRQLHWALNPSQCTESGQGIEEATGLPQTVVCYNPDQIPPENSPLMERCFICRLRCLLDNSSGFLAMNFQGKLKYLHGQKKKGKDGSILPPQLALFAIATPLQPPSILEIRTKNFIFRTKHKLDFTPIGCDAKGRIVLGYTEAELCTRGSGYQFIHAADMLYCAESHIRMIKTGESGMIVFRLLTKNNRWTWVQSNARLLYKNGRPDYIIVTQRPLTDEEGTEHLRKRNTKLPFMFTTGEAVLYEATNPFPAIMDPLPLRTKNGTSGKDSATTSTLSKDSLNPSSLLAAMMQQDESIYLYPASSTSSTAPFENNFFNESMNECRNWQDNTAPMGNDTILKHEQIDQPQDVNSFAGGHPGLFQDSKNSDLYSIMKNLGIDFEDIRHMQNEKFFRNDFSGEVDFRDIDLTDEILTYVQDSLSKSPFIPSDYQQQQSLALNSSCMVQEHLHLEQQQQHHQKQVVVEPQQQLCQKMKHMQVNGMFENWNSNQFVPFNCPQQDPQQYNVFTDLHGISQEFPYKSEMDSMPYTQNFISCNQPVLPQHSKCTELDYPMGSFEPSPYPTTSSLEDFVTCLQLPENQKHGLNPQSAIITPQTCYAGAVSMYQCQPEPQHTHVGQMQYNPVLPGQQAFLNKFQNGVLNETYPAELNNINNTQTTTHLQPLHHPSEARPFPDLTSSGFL
Retinoic acid receptor alpha (Homo sapiens), sequence (P10276 whole entry, looked up): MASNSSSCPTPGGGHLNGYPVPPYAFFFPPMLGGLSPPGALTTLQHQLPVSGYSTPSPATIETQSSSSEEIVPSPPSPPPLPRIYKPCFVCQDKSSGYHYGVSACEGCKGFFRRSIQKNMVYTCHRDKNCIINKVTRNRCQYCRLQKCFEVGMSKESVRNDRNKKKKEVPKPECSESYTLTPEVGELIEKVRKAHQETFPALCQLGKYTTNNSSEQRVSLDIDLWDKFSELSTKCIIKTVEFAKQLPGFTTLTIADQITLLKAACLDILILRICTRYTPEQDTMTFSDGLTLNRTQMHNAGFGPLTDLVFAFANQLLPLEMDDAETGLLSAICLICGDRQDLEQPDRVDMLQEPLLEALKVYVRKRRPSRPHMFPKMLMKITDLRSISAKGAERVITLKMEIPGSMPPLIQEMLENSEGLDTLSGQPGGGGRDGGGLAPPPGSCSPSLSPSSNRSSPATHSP
CCAAT/enhancer-binding protein beta (Homo sapiens), sequence (P17676 whole entry, looked up, the tested form may be a part): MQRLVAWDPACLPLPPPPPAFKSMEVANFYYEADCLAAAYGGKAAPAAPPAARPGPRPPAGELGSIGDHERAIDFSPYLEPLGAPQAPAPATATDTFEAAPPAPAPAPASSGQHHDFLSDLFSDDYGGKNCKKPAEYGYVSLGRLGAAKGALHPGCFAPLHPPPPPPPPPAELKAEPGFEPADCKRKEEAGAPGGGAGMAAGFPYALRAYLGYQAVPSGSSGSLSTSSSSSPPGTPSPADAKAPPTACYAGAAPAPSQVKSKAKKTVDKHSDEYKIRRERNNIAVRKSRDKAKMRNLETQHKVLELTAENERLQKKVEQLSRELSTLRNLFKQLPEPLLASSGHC
Hepatocyte nuclear factor 3-beta (Homo sapiens), sequence (Q9Y261 whole entry, looked up): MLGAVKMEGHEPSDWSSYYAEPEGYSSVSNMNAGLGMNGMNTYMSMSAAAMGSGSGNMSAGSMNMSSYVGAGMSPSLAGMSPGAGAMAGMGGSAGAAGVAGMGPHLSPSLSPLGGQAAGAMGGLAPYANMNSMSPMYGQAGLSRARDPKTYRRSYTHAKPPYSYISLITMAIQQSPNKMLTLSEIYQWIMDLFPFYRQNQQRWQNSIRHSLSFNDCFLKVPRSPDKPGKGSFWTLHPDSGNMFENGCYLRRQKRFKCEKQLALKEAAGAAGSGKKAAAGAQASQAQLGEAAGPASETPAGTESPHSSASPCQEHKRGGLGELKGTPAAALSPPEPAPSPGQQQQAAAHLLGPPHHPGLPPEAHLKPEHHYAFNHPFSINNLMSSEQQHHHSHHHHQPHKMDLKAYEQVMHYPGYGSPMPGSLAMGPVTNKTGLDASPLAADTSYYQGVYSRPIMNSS

O=C(c1ccccc1)C(Cl)Cl
active: [2] 28.7 µM | [3] 8.03 µM | [5] 53.4 µM | [10] 10.9 µM | [12] 26.6 µM | [17] 26.4 µM | [20] 5.81 µM
inactive: all other assays above

COP(=S)(OC)Oc1ccc(S(=O)(=O)N(C)C)cc1
not listed: [15] | [16] | [20]
inactive: all other assays above

C[C@]12CCC(=O)C[C@@H]1CC[C@@H]1[C@@H]2CC[C@]2(C)[C@@H](O)CC[C@@H]12
inactive: [1] | [2] | [3] | [4] | [5] | [6] | [7] | [8] | [9] | [10] | [11] | [12] | [13] | [15] | [16] | [17] | [18] | [19]
active: [2] 52.1 µM | [3] 116 µM | [4] 23.1 µM | [7] 65.4 µM and 87 µM | [10] 24 µM and 23.2 µM and 13.8 µM

COS(=O)(=O)c1ccc(C)cc1
inactive: all assays above

CC(=O)[O][Hg][c]1ccccc1
active: [1] 1.64 µM | [8] 1.24 µM | [12] 4.73 µM
inactive: all other assays above

NC(=S)Nc1ccccc1
not listed: [14] | [15] | [16]
inactive: all other assays above

O=C(Cc1ccccc1)c1ccccc1
active: [14] 24.9 µM
not listed: [16]
inactive: all other assays above

Source: PubChem BioAssay (EPA / NIEHS)
